# Test results reported in PubChem BioAssay AID504863 (Sanford-Burnham Center for Chemical Genomics, 2011).
# The list shows a part of the results. A number with no mark means an inactive call.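 How the source made its calls: active means inhibition averaging 50% or more, tested at 20 µM; inactive means the rest.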
# System: diaphorase (Clostridium kluyveri)
# Assay: diaphorase inhibitors and chemical oxidizers, confirmation, counter-screen for P. falciparum G6PD inhibitor project, biochemical, fluorescence intensity, 30 µM NADPH (AID 504863);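 further: 0% = DMSO with enzyme and 100% = DMSO wells lacking diaphorase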
# Conditions: Diaphorase/resazurin coupled assay, resorufin fluorescence, at 20 µM, stronger effect = higher value
smiles,measurement,value
O=C1NC(=O)N(c2ccccc2)C(=O)/C1=C/c1ccc([N+](=O)[O-])s1,inhibition,20.5%
